The values below are quoted from earlier work in PubChem BioAssay AID977610.

The whole screen tested about 3,600 compounds, of which about 3,600 (100%) were called active. Cut-off not given; nearly all actives show Ki up to about 18000 µM. The set was probably picked from earlier hits. The list shows a part of the results. Bridge positions count the residues as written; N and C are the ends. Square brackets hold non-standard residues; d marks the D form. Peptide text beside a SMILES is read from it. Orn(CH(NH2)2) = NC(N)NCCC[C@H](N)C(=O)O

The data set is described as follows: PubChem AID 977610. Particulars: PDB protein-ligand complexes, literature Ki.

For `C[C@@H](N)C(=O)N[C@H](C)C(=O)O` (H-[dA]-[dA]-OH), the Ki (commonly the equilibrium dissociation constant of an inhibitor or competing ligand from its target) (protein: vancomycin resistance D,D-dipeptidase/D,D-pentapeptidase VanXYc D59S mutant, PDB entry 4oak) is 59.7 µM (active).

Turning to `O=c1[nH]c(=O)n([C@@H]2O[C@H](CO[P+](O)(O)O[P+](O)(O)O)[C@@H](O)[C@H]2O)cc1-c1ccc(CO)s1`, under “protein: Histo-blood group ABO system transferase, PDB entry 3v0p”, the inhibition constant (Ki) was 0.53 µM (active).

Turning to `O=c1[nH]c(=O)n([C@@H]2O[C@H](CO[P+](O)(O)O[P+](O)(O)O[C@H]3O[C@H](CO)[C@H](O)[C@H](O)[C@H]3O)[C@@H](O)[C@H]2O)cc1-c1ccccc1`, the Ki (protein: Histo-blood group ABO system transferase, PDB entry 3v0l) was 3 µM (active).

On to `N[C@](CF)(Cc1c[nH]c2ccccc12)C(=O)O`, for which the inhibition constant (Ki) (protein: Pyridoxal-dependent decarboxylase domain protein RUMGNA-01526, PDB entry 4obv) is 178000 µM (active).

For `CN(C)CCOc1cccc(-c2ccc(Cl)cc2)c1CN1CCN(c2ccc(C(=O)NS(=O)(=O)c3ccc(NCC4CCOCC4)c([N+](=O)[O-])c3)c(Oc3ccc4[nH]ccc4c3)c2)CC1`, the inhibition constant (Ki) (protein: Apoptosis regulator Bcl-2, PDB entry 4lxe) is 0.0001 µM (active) and the inhibitory constant (Ki) (protein: Apoptosis regulator Bcl-2, PDB entry 4man) was 1e-05 µM (active).

Consider `CN1C(=O)[C@@](CCC2CCCCC2)(C[C@H]2CCC[C@@H](Nc3ccc4ccccc4n3)C2)N=C1N`, for which the inhibitory constant (Ki) (protein: Beta-secretase 1 BACE 1, PDB entry 4r95) was 0.014 µM (active).

For the compound `COc1ccc(-c2cc(Oc3cc(C)cc(OC)c3)cc(C)n2)cc1`, where the note is “protein: Macrophage migration inhibitory factor-like protein MIF, PDB entry 4p7s”, the inhibition constant Ki was 0.038 µM (active).

Take `Cc1cc(Oc2cccc(O)c2)cc(-c2ccccc2)n1`: the Ki (protein: Macrophage migration inhibitory factor-like protein MIF, PDB entry 4p7m) was 0.039 µM (active).

Consider `COc1cc(O)c2c(c1)/C=C/C[C@H](O)[C@H](O)C(O)CCC[C@H](C)OC2=O` (stereo partly drawn), for which, under “protein: Tak1-Tab1 fusion protein, PDB entry 4gs6”, the inhibition constant (Ki) was 0.071 µM (active).

With `Cc1ncc(CO[P+](O)(O)O)c(CNc2co[nH]c2=O)c1O`, the inhibition constant (Ki) (protein: methionine gamma-lyase MGL, PDB entry 4oma) was 68 µM (active).

As for `CCCN1CCC(c2nc3c(C(N)=O)cccc3[nH]2)CC1`, the inhibition constant (Ki) (protein: Poly [ADP-ribose] polymerase 1, PARP-1, PDB entry 2rcw) is 0.008 µM (active).

In the case of `O=C(O)Cc1nn(Cc2nc3cc(C(F)(F)F)ccc3s2)c(=O)c2ccccc12`, under “protein: Lactoylglutathione lyase, PDB entry 4kyh”, the Ki was 1.2 µM (active).

Turning to `CC1(C)CCC(c2ccc(Cl)cc2)=C(CN2CCN(c3ccc(C(=O)NS(=O)(=O)c4ccc(N[C@H](CCN5CCOCC5)CSc5ccccc5)c(S(=O)(=O)C(F)(F)F)c4)cc3)CC2)C1`, the inhibitory constant (Ki) (protein: Apoptosis regulator Bcl-2, PDB entry 4lvt) is 4.4e-05 µM (active).

Turning to `O=C(NS(=O)(=O)c1ccc(NC2CCOCC2)c([N+](=O)[O-])c1)c1ccc(N2CCN(CC3=C(c4ccc(Cl)cc4)CCOC3)CC2)cc1`, the Ki (protein: Apoptosis regulator Bcl-2, PDB entry 4lxd) was 0.059 µM (active).

Regarding `CSCC[C@@H]1NC(=O)[C@H](CCCNC(N)N)NC(=O)[C@H](Cc2cnc[nH]2)NC(=O)[C@H](CC(N)=O)NC(=O)[C@H](CCC(=O)O)NC(=O)[C@H](CC(C)C)NC(=O)CNC(=O)[C@H](CCCNC(N)N)NC(=O)[C@H](Cc2c[nH]c3ccccc23)NC(=O)[C@H](CO)NC(=O)[C@@H](N)CSSC[C@@H](C(=O)O)NC1=O` (H-CSW[Orn(CH(NH2)2)]GLENH[Orn(CH(NH2)2)]MC-OH; disulfide 1-12), under “protein: Plasminogen activator, urokinase, PDB entry 2nwn”, the inhibition constant Ki was 0.5 µM (active).

Turning to `CC(C)C[C@H](NC(=O)[C@@H]1CSSC[C@H]2C[C@H](NC(=O)CN)C(=O)N[C@@H](CC(C)C)C(=O)NCC(=O)N[C@@H](CCCN=C(N)N)C(=O)NCC(=O)N[C@@H](CSS2)C(=O)N[C@@H](CCC(=O)O)C(=O)N[C@@H](CC(N)=O)C(=O)N[C@@H](Cc2cnc[nH]2)C(=O)N[C@@H](CCCN=C(N)N)C(=O)N1)C(N)=O`, the inhibitory constant (Ki) (protein: Urokinase-type plasminogen activator, PDB entry 4os6) was 0.36 µM (active).

As to `NC(=O)C[C@@H]1NC(=O)[C@@H](N)CSSC[C@@H](C(=O)NCC(=O)O)NC(=O)[C@H](CCCN=C(N)N)NC(=O)CNC1=O` (H-CNGRCG-OH; disulfide 1-5), the Ki (protein: Aminopeptidase N pAPN, PDB entry 4ou3) is 38.7 µM (active).

Turning to `CC(C)C[C@H](NC(=O)[C@@H]1CSS[C@@H]2CSSC[C@H](NC(=O)CNC(=O)[C@H](CCCN=C(N)N)NC(=O)CNC(=O)[C@H](CC(C)C)NC(=O)[C@@H](NC(=O)CN)C2)C(=O)N[C@@H](CCC(=O)O)C(=O)N[C@@H](CC(N)=O)C(=O)N[C@@H](Cc2cnc[nH]2)C(=O)N[C@@H](CCCN=C(N)N)C(=O)N1)C(N)=O`, the Ki (protein: Urokinase-type plasminogen activator, PDB entry 4os2) is 0.2 µM (active).

For the compound `CC(C)C[C@H](NC(=O)[C@@H]1CSSC[C@H](N)C(=O)N[C@H]2CSSC[C@H](NC(=O)CNC(=O)[C@H](CCCNC(N)N)NC(=O)CNC(=O)[C@H](CC(C)C)NC2=O)C(=O)N[C@@H](CCC(=O)O)C(=O)N[C@@H](CC(N)=O)C(=O)N[C@@H](Cc2cnc[nH]2)C(=O)N[C@@H](CCCNC(N)N)C(=O)N1)C(N)=O` (H-CCLG[Orn(CH(NH2)2)]GCENH[Orn(CH(NH2)2)]CL-NH2; disulfide 1-12, 2-7), for the setting “protein: Urokinase-type plasminogen activator (C122A, N145Q mutation), PDB entry 4gly”, the Ki is 7.7 µM (active).

On to `O=c1cc(-c2ccc(Br)cc2)oc2ccccc12`, for which, for the setting “protein: Tankyrase-2, PDB entry 4kzu”, the inhibitory constant (Ki) was 0.313 µM (active).

For `COc1ccc(CC[C@@H](OC(=O)[C@@H]2CCCCN2C(=O)[C@H](c2cc(OC)c(OC)c(OC)c2)[C@@H]2C=CCCC2)c2cccc(OCCN3CCOCC3)c2)cc1OC`, the inhibition constant (Ki) (protein: Peptidyl-prolyl cis-trans isomerase FKBP5 FKBP51FK1, PDB entry 4tw7) is 0.026 µM (active).

As to `C=CC[C@H](C(=O)N1CCCC[C@H]1C(=O)O[C@H](CCc1ccc(OC)c(OC)c1)c1cccc(OCC(=O)O)c1)c1cc(OC)c(OC)c(OC)c1`, under “protein: Peptidyl-prolyl cis-trans isomerase FKBP5 FKBP51FK1, PDB entry 4tw6”, the Ki is 61 µM (active).

`COc1ccc(CC[C@@H](OC(=O)[C@@H]2CCCCN2C(=O)[C@H](c2cc(OC)c(OC)c(OC)c2)[C@@H]2CC=CCC2)c2cccc(OCC(=O)NCc3c(O)ccc4cc5ccc(=O)cc-5oc34)c2)cc1OC`: the inhibitory constant (Ki) (protein: Peptidyl-prolyl cis-trans isomerase FKBP4 FKBP52FK1FK2, PDB entry 4tw8) was 2.61 µM (active).

Regarding `OC[C@H]1CNC[C@@H](O)[C@@H]1O[C@@H]1O[C@H](CO)[C@@H](O)[C@H](O)[C@@H]1O`, the Ki (protein: GH26 beta-mannanase CjMan26C from Cellvibrio japonicus, PDB entry 4cd4) was 0.263 µM (active) and the inhibitory constant (Ki) (protein: GH113 beta-mannanase AaManA from Alicyclobacillus acidocaldarius, PDB entry 4cd6) was 260 µM (active).

Consider `OC[C@H]1CNC[C@@H](O)[C@@H]1O`, for which the Ki (protein: Beta-glucosidase 1, PDB entry 4iic) is 14 µM (active).

Turning to `O=C(c1ccc(F)c(F)c1Nc1ccc(I)cc1F)N1CC(O)([C@@H]2CCCCN2)C1`, the Ki (protein: Dual specificity mitogen-activated protein kinase kinase 1, PDB entry 4lmn) is 5e-05 µM (active).

For `ON1CC=CCC1=S`, the inhibition constant (Ki) (protein: Carbonic anhydrase 2 (H94D mutation), PDB entry 4jss) is 500 µM (active).

On to `CC(C)(C)n1nc(-c2cccc3ccccc23)c2c(N)ncnc21`, for which the Ki (protein: Aminoglycoside 3'-phosphotransferase AphA1-IAB, PDB entry 4gkh) was 21.5 µM (active).

With `C[C@H](C[P+](O)(O)[C@H](Cc1ccccc1)NC(=O)[C@H](N)Cc1nn[nH]n1)C(=O)N[C@@H](C)C(N)=O`, the Ki (protein: ANGIOTENSIN-CONVERTING ENZYME, PDB entry 4bxk) was 0.0112 µM (active).

Take `CC(=O)N[C@@H](CC(=O)O)C(=O)N[C@@H](Cc1ccccc1)[P+](O)(O)C[C@@H](C)C(=O)N[C@@H](C)C(N)=O`: the inhibitory constant (Ki) (protein: Angiotensin Converting Enzyme N domain glycsoylation mutant (Ndom389), PDB entry 3nxq) is 0.007 µM (active).

As to `CC(=O)N[C@@H](CC(C)C)C(=O)N[C@H](C(=O)N[C@@H](Cc1ccccc1)C(=O)N[C@]1(C)CCCCCC/C=C/CCC[C@@](C)(C(=O)N[C@@H](CO)C(=O)N[C@@H](C)C(=O)N[C@@H](C)C(=O)O)NC(=O)[C@H](CC2CCC2)NC(=O)[C@H](CCC(N)=O)NC(=O)[C@H](C)NC(=O)[C@H](Cc2c[nH]c3ccccc23)NC(=O)[C@H](Cc2ccc(O)cc2)NC(=O)[C@H](CCC(=O)O)NC1=O)[C@@H](C)O`, under “protein: Protein Mdm4, PDB entry 4n5t”, the Ki is 0.007 µM (active).
